Test results as given in PubChem BioAssay AID1159580 (chemical genetic matrix, 2015).
The whole screen tested about 5,500 compounds, of which about 2,000 (36%) were called active. Inconclusive results (about 18%) are left out. Cut-off read from the data, not from the text of the source: active = normalized growth mostly below about 0.91 (no sharp cut-off); inconclusive = no clear call, values can overlap the other calls; inactive = mostly above about 0.92. The list shows a part of the results.

Assay: chemical genetic growth profiling, strain panel (AID 1159580);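 note: tested at 20 µM; growth read once vehicle control cultures reached saturation at 30 °C; 1 = growth at the plate median or of vehicle wells; lower values mean less growth of the strain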
Details: S. cerevisiae deletion strains, growth OD

Measured: normalized growth

Nc1cc(=O)[nH]c(N)n1
inactive: locus YAL040C, strain CLN3, active compounds read low 1.01 | locus YCL061C, strain MRC1 (second series), active compounds read low 0.991 | locus YDR150W, strain NUM1, active compounds read low 0.978 | locus YDR363W, strain ESC2, active compounds read low 0.953 | locus YER002W, strain NOP16, active compounds read low 1.01 | locus YMR307W, strain GAS1, active compounds read low 0.981 | locus YNL128W, strain TEP1, active compounds read low 0.984 | locus YNL175C, strain NOP13, active compounds read low 1.01 | locus YNL197C, strain WHI3, active compounds read low 0.987 | locus YNL224C, strain SQS1, active compounds read low 1.01 | locus YNL322C, strain KRE1, active compounds read low 1 | locus YOR083W, strain WHI5 (second series), active compounds read low 1.02 | locus YPL241C, strain CIN2, active compounds read low 1.01

CC(C)(C)c1ccc(C(=N)SC(C(=O)C(F)(F)F)c2ccccc2)cc1 (centres undefined)
active: locus YHR030C, strain SLT2, active compounds read low 0.471 | locus YPL256C, strain CLN2, active compounds read low 0.846
inactive: locus YAR019C, strain CDC15, active compounds read low 0.987 | locus YBL105C, strain PKC1, active compounds read low 0.994 | locus YBR135W, strain CKS1, active compounds read low 0.994 | locus YBR136W, strain MEC1, active compounds read low 0.985 | locus YBR160W, strain CDC28, active compounds read low 0.994 | locus YDL017W, strain CDC7, active compounds read low 0.998 | locus YDL028C, strain MPS1, active compounds read low 0.989 | locus YDL101C, strain DUN1, active compounds read low 0.992 | locus YDL108W, strain KIN28, active compounds read low 0.987 | locus YDL132W, strain cdc53, active compounds read low 0.989 | locus YDL214C, strain PRR2, active compounds read low 0.916 | locus YDR052C, strain DBF4, active compounds read low 0.993 | locus YDR054C, strain cdc34, active compounds read low 0.986 | locus YDR226W, strain ADK1, active compounds read low 0.993 | locus YDR477W, strain SNF1, active compounds read low 0.865 | locus YER123W, strain YCK3, active compounds read low 0.877 | locus YER133W, strain GLC7, active compounds read low 0.942 | locus YFL009W, strain cdc4, active compounds read low 0.991 | locus YFL029C, strain CAK1, active compounds read low 0.982 | locus YFR003C, strain YPI1, active compounds read low 0.986 | locus YFR019W, strain FAB1, active compounds read low 0.884 | locus YFR028C, strain CDC14, active compounds read low 0.985 | locus YGR040W, strain KSS1, active compounds read low 0.894 | locus YGR052W, strain FMP48, active compounds read low 0.96 | locus YGR092W, strain DBF2, active compounds read low 0.887 | locus YHR079C, strain IRE1, active compounds read low 0.804 | locus YHR082C, strain KSP1, active compounds read low 0.766 | locus YHR205W, strain SCH9, active compounds read low 0.778 | locus YIL147C, strain SLN1, active compounds read low 0.992 | locus YJL095W, strain BCK1, active compounds read low 0.868 | locus YJL128C, strain PBS2, active compounds read low 1.02 | locus YJL157C, strain FAR1, active compounds read low 0.966 | locus YJR016C, strain ILV3, active compounds read low 0.995 | locus YJR066W, strain TOR1 (second series), active compounds read low 0.931 | locus YJR066W, strain TOR1, active compounds read low 0.859 | locus YKL048C, strain ELM1, active compounds read low 0.96 | locus YKL067W, strain YNK1, active compounds read low 0.951 | locus YKL101W, strain HSL1, active compounds read low 0.875 | locus YKL193C, strain SDS22, active compounds read low 0.986 | locus YKL203C, strain TOR2, active compounds read low 0.98 | locus YLR113W, strain HOG1, active compounds read low 0.901 | locus YLR133W, strain CKI1, active compounds read low 0.887 | locus YLR403W, strain SFP1, active compounds read low 0.89 | locus YML070W, strain DAK1, active compounds read low 0.9 | locus YMR001C, strain CDC5, active compounds read low 0.983 | locus YMR205C, strain PFK2 (second series), active compounds read low 0.941 | locus YMR277W, strain FCP1, active compounds read low 0.993 | locus YNL006W, strain LST8, active compounds read low 0.997 | locus YNL020C, strain ARK1, active compounds read low 0.884 | locus YNL161W, strain CBK1, active compounds read low 0.993 | locus YNL183C, strain NPR1, active compounds read low 0.863 | locus YNL207W, strain RIO2, active compounds read low 0.99 | locus YNL222W, strain SSU72, active compounds read low 0.989 | locus YNL307C, strain MCK1 (second series), active compounds read low 0.794 | locus YOL078W, strain AVO1, active compounds read low 0.994 | locus YOL136C, strain PFK27, active compounds read low 0.901 | locus YOR061W, strain CKA2, active compounds read low 0.885 | locus YOR119C, strain RIO1, active compounds read low 0.979 | locus YOR231W, strain MKK1, active compounds read low 0.938 | locus YOR329C, strain SCD5, active compounds read low 0.988 | locus YPL031C, strain PHO85, active compounds read low 0.872 | locus YPL153C, strain RAD53, active compounds read low 0.909 | locus YPL204W, strain HRR25, active compounds read low 0.905 | locus YPL209C, strain IPL1, active compounds read low 0.99 | locus YPR025C, strain CCL1, active compounds read low 0.995 | locus YPR106W, strain ISR1, active compounds read low 0.988 | locus YPR111W, strain DBF20, active compounds read low 0.977 | strain NNK1, active compounds read low 0.982 | strain TSCII, active compounds read low 0.985
